# GRIN3A LBD mod: NR3A (human) ligand-binding domain modulation; NR3A LBD differential scanning fluorimetry, Tm shift; 0% = protein alone, 100% = glycine-bound protein; Tm shift relative to glycine control, % at 25 µM; 340,000 tested, 2.5% active;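 active = melting temperature shift of at least 10% of the positive control shift, at one fixed dose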
# ADAM10 inh: ADAM10 inhibition, QFRET primary screen | recombinant ADAM10, EDANS/DABCYL FRET peptide cleavage, 3 h | inhibition, % at 7 µM | 370,000 tested, 0.62% active;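 active = inhibition above a per-campaign cutoff equal to the mean of compounds falling between control-based bounds plus 3 SD, cut at about 20% in these data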;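 note: 0% = DMSO wells while the 100% control is not disclosed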
# Target sequence (O14672 214-748 limits assumed): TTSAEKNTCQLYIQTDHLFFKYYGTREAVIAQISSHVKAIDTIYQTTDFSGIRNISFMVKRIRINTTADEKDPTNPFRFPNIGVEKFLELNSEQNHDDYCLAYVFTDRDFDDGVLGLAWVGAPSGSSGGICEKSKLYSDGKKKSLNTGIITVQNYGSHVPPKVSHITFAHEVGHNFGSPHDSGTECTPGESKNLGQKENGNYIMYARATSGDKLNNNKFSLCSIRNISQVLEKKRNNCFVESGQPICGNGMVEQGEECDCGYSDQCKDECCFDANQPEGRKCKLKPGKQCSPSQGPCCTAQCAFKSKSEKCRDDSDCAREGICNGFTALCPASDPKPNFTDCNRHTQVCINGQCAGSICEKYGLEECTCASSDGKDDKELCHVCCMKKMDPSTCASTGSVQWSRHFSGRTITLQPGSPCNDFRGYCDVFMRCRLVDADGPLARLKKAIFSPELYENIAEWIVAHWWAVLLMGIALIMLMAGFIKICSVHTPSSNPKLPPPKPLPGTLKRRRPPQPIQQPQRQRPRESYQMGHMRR
# ADAM17 inh: ADAM17 inhibition, QFRET primary screen; recombinant ADAM17, EDANS/DABCYL FRET peptide cleavage; 370,000 tested, 0.83% active; inhibition, % at 6.95 µM;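 active = inhibition above the mean of compounds lying between control limits plus 3 SD, set per campaign, cut at about 8.5% in these data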;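 note: 0% = DMSO-only wells as the low control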
# FAS TE block: FAS thioesterase (human) inhibition; inhibition, % at 15 µM; 360,000 tested, 0.67% active; recombinant FAS-TE, OMFH fluorogenic substrate, fluorescence endpoint;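 active = compounds whose normalised, plate-corrected inhibition of enzyme fluorescence in the single-dose primary screen is 50% or more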;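 note: 0% = DMSO with enzyme and 100% = substrate without enzyme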
# aDG glyco act: increases alpha dystroglycan glycosylation; 360,000 tested, 0.22% active; Pro5-aDG cells, alpha-DG glycosylation AlphaScreen (IIH6); 0% Pro5, 100% B10-LARGE cell signal; activation, % at 10 µM;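 active = activation of at least 8% versus controls, or a plate z-score of at least 8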;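 note: Pro5 are CHO cells carrying HIG-tagged alpha-DG that lacks glycosylation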
# FAS-TE conf: FAS thioesterase (human) inhibition, confirmation; 2,300 tested, 45% active; inhibition, % at 15 µM; recombinant FAS-TE, OMFH fluorogenic substrate, fluorescence; shares compounds with FAS TE block;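 active = compounds inhibiting the enzyme by at least 50% at 15 µM in any one of the replicates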;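 note: 0% = enzyme with DMSO only and 100% = wells lacking enzyme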
# Starred values were filed as active, the others as inactive; i = inactive; . = no result shown. Shown are actives, neighbours in structure and some others; about 4% of the full set was active somewhere.
SMILES,GRIN3A LBD mod,ADAM10 inh,ADAM17 inh,FAS TE block,aDG glyco act,FAS-TE conf
COc1cc(/C=C(\C#N)c2nc3ccccc3s2)cc([N+](=O)[O-])c1O,-2,4,-2,51*,0,46*
CC[C@@]1(c2cccc(C)c2)C(=O)N(C(=O)OC)N1C(=O)OC,1,-3,-6,79*,0,70*
O=C(COC(=O)c1cc([N+](=O)[O-])ccc1N1CCOCC1)NCc1ccccc1,.,-5,-1,83*,0,90*
Fc1ccccc1CSc1nnc(-c2ccccc2)o1,0,7,-1,12,0,.
O=C(Nc1cccc(Cl)c1)c1ccccc1,-10,2,4,-31,0,.
COc1ccccc1CNC(=O)C1CCC(=O)N(CCCc2ccccc2)C1 (configuration not stated),-1,-2,-4,-8,0,.
CCCC(=O)OCCNc1cc(Sc2nc3ccccc3[nH]2)c2nonc2c1[N+](=O)[O-],-4,4,3,75*,0,78*
Cc1ccc(S(=O)(=O)N2CCN(C(=O)c3cc4c(C)nn(-c5ccccc5)c4s3)CC2)cc1,0,3,-2,62*,0,13
Cc1ccc(NC(=O)c2cc(NC(=O)c3ccccc3C(=O)O)ccc2N2CCCCC2)cc1,-3,-5,-1,10,0,.
C=CCn1c(SC(C)C(=O)NCc2ccc3c(c2)OCO3)nc2scc(-c3ccccc3)c2c1=O (configuration not stated),0,6,6,14,0,.
CC(C)(C)SCCNC(=O)c1ccc(Cl)c([N+](=O)[O-])c1,1,0,-3,53*,1,68*
C=CCC[C@H](Cc1ccc(F)cc1)C(=O)OC[C@@H](C)NC(=O)[C@H](CC=C)CC(=O)N(CCO)Cc1ccccc1,-2,9,2,18,0,.
O=C(N/N=C/c1cc([N+](=O)[O-])cc([N+](=O)[O-])c1O)/C(=C\c1cccs1)NC(=O)c1ccccc1,6,9,2,75*,0,74*
COc1cc(C(=O)NCCC2=CCCCC2)ccc1OC1CCN(C(C)=O)CC1,1,-13,1,-1,1,.
Cc1ccc(C(=O)NNC2CC(=O)N(c3ccc4c(c3)OCCO4)C2=O)cc1 (configuration not stated),0,-10,-2,3,0,.
N#Cc1c(-c2cccs2)nc(SCc2ccc(Cl)cc2)[nH]c1=O,-10,9,-3,66*,0,79*
COc1ccc(C(=O)Nc2nc3c(s2)CCCC3)cc1S(=O)(=O)N1CCCc2ccccc21,-3,-6,2,63*,1,17
C=CCOc1ccc(CNc2nccs2)cc1,-1,-9,-3,-9,0,.
CCc1ccc(OCC(=O)N2c3ccccc3CCc3ccccc32)cc1,-1,19,8,52*,0,22
Cc1cc(F)ccc1C(O)c1ncc(-c2ccccc2)[nH]1 (configuration not stated),.,-11,1,-2,1,.
O=[N+]([O-])c1c(Nc2ccccn2)cc(Cl)c2nonc12,-3,-12,-3,62*,0,31
CCOC(=O)C1CCCN(c2nc3c(C)cccn3c(=O)c2/C=C(\C#N)C(=O)NCc2ccco2)C1 (configuration not stated),1,i,i,52*,0,54*
Cc1ccccc1N/N=C/c1sc(=O)n(Cc2cccc(C(=O)O)c2)c1Cl,-1,-5,-2,-10,0,.
O=C(CN1CCN(c2ncc(C(F)(F)F)cc2Cl)CC1)NCCNc1ncc(C(F)(F)F)cc1Cl,4,-4,-6,62*,0,28
Cc1noc(C)c1C(=O)Nc1cc(Cl)ccc1N1CCOCC1,-2,-6,1,0,0,.
SMILES,GRIN3A LBD mod,ADAM10 inh,ADAM17 inh,FAS TE block,aDG glyco act,FAS-TE conf
Cc1cccc(C(=O)Nc2cccc(C(=O)N/N=C/c3ccncc3)c2)c1,0,-2,-2,-4,0,.
COc1ccccc1NS(=O)(=O)c1cc(NC(=O)c2sccc2C)ccc1N1CCCC1,-1,16,7,58*,0,3
Cc1ccc(NC(=O)COC(=O)Cn2cnc3ccccc32)c(C)c1,-1,-6,2,-7,0,.
c1ccc2oc(NC3=NCN(C4CCCCC4)CN3)nc2c1,1,-1,-4,-2,0,.
CCc1nc2c(OCC3CCCCC3)cccn2c1N(C)C(=O)c1ccc(OC)cc1,.,-11,2,12,0,.
Cc1ccc(C)c(N2CCN(S(=O)(=O)c3ccc4c(c3)CC(=O)N4C)CC2)c1,-4,3,1,32,0,.
CCOc1ccccc1NC(=O)c1nc(S(=O)(=O)Cc2cccc(C)c2)ncc1Cl,0,5,-2,58*,0,48*
C=CCOc1ccccc1CN1CCC(Cc2ccccc2)CC1,0,-6,0,-3,0,.
CC(C)C[C@@]12C(=O)N(c3cccc(Br)c3)C(=O)N1[C@H](c1ccc(Cl)cc1)[C@@H]1C(=O)N(C3CCCCC3)C(=O)[C@@H]12,-1,0,-1,92*,0,19
O=C(CC1C[C@H](C(=O)N2CCOCC2)[C@@]2(CCC3CCCC3)c3[nH]c4ccccc4c3CCN2C1=O)NCCCn1ccnc1 (some centres not stated),0,-1,-2,69*,0,64*
O=C(Nc1nc(-c2ccc3ccccc3c2)cs1)C1CCN(S(=O)(=O)c2cccs2)CC1,-8,-1,2,88*,2,7
O=S(=O)(Nc1ccc(-c2csc(-c3ccccc3)n2)cc1)c1ccccc1,20*,13,5,59*,0,44*
COCCn1c(=O)c2c(nc3n2CCCN3Cc2ccccc2)n(C)c1=O,1,2,0,-2,1,.
